# HCV inhibitor = blocks hepatitis C virus | Huh7.5.1 HCVcc-Cre infection, luciferase reporter, 44 h | Potency, µM (top dose mostly 41.8 µM), most hits filed as inhibitors | 3.4% of 340,000 active
#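 Reporter virus HCVcc-Cre (~0.5 moi) infects cells exposed to compound; seeding density 1,000 cells/well with 4 h settling beforehand. Luminescence, 15 sec read, taken 44 h post-infection following a 15 min RT substrate incubation.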
# Pf growth 96h = P. falciparum growth inhibition at 96 hours; P. falciparum luciferase reporter growth, 96 h; Potency, µM (series often up to 28.7 µM), hits mostly inhibitors; 6.9% of 320,000 active
#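 Luminescence readout: decreased luciferase signal marks inhibited growth of reporter-expressing P. falciparum in infected red cells (2% hematocrit, 0.05% parasitemia final), exposed to compound two generations (96 h, 37 C, 5% CO2).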
# Shiga toxin inh = inhibitors of Shiga toxin in Vero cells | Vero cells, Shiga toxin protein synthesis inhibition reporter | 9.2% of 290,000 active | inhibition, % at 38.7 µM; in the data active = inhibition mostly above about 28%, no sharp cut-off; inactive = mostly below about 43%
# Pf growth 48h = inhibits P. falciparum growth in the first generation, 48 h | P. falciparum luciferase growth in erythrocytes, 48 h | Potency, µM (doses to about 28.7 µM), usual class: inhibitors | 5.9% of 310,000 active
#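 Parasite viability was followed by luminescence of a genomically integrated firefly luciferase. Cultures held 0.1% parasitemia at 2% hematocrit (final), incubated under 5% CO2 at 37 C.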
# HCMV inh = blocks human cytomegalovirus replication; HFF cells, HCMV-luciferase reporter, 72 h; active compounds read low; activity change, negative = inhibition, % at 57.5 µM; 4.5% of 410,000 active; AID 1259415; in the data active = activity change below about -60%; inconclusive = no clear call, values can overlap the other calls; inactive = above about -39%
#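 Compounds were evaluated in HFFs infected with an HCMV luciferase reporter virus (MOI 1 PFU/cell). Luciferase in lysates collected 72 h post infection served as the replication measure.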
# Cycloheximide cs = affects cycloheximide protein synthesis inhibition readout, counter-screen; cell reporter, cycloheximide protein synthesis inhibition counterscreen; 12% of 300,000 active; max response, %; in the data active = max response mostly above about 13%, no sharp cut-off; inactive = mostly below about 14%; also: read at 38.3 µM for the half of the compounds with a filed dose
# Hits are given with their value; - = inactive; ? = inconclusive; . = no result shown; + = active, no number; [ ] = another dose, or the depositor's remark. Rows were chosen to be rich in hits. Some 21% of all compounds tested hit in one or more screens of this group. Unless noted, calls follow the shape of the dose curve; as a rule, active = well fitted inhibition curve with a large enough effect; inconclusive = small, poorly fitted or top-dose-only effect, or another doubt; inactive = no such curve, though single readings can be large or run the other way.
SMILES,HCV inhibitor,Pf growth 96h,Shiga toxin inh,Pf growth 48h,HCMV inh,Cycloheximide cs
CCCNC(=O)C(Cc1ccccc1)NC(=O)c1cccc([N+](=O)[O-])c1 (configuration not stated),?,?,.,8.28µM,-,.
CCOc1ccccc1NC(=O)COc1ccc2c(c1)OCO2,?,-,59,-,-,-
CCOC(=O)N/N=C/c1ccc(F)cc1F,-,-,57.2,-,-,30.4
C=Cn1cc[n+](CC(=O)c2ccc(C)cc2)c1,-,-,-,-,-68,-
O=C1c2[nH]nc(-c3ccccc3O)c2C(c2ccccc2)N1Cc1ccco1 (configuration not stated),-,?,-,12µM,-,-
Cc1ccc(C(=O)Nc2cccc([N+](=O)[O-])c2)cc1S(=O)(=O)Nc1ccc(NC(=O)c2ccccc2)cc1,10µM,-,-,?,-74,-
CCOC(=O)c1cnn(Cc2ccc(C)cc2)c1N,-,-,-,-,-,-
COCCCNC(=O)c1sc2ncn(CC(=O)Nc3ccc(C)c(Cl)c3)c(=O)c2c1C,?,-,-,-,-,-
Oc1ccc(-c2csc(Nc3ccc4c(c3)OCO4)n2)c(O)c1,?,.,.,.,-,.
O=C(NCc1cccs1)C1CCCN1C(=O)Nc1ccccc1[N+](=O)[O-] (configuration not stated),-,?,-,-,-,-
Cc1ccc(C2Nc3ccc4ccccc4c3C3=C2C(=O)CC(C)(C)C3)o1 (configuration not stated),?,?,-,15µM,-,13
Cc1cccc(Cc2c(C)nc3nc(SCc4ccccc4F)nn3c2C)c1,.,.,.,.,-,.
Cc1ccc(/C=N/NC(=O)NC23CC4CC(CC(C4)C2)C3)o1,-,?,150,?,-,29
CCOc1ccc(S(=O)(=O)NCC(c2ccc(N(C)C)cc2)N2CCCC2)cc1 (configuration not stated),.,.,.,.,-,.
O=C(Oc1ccc(C(=S)N2CCC(O)CC2)cc1)c1ccc(Cl)cc1,-,-,-,-,-,37
CN1CCN(CCn2c(=S)[nH]c3ccccc3c2=O)CC1,-,-,-,-[0.00184 µM],-,-
Cc1cccc(C)c1OCC(=O)Nc1ccc2c(c1)OCCO2,-,12µM,82,-,-,-
O=C1NN=C(c2ccccc2)CC1c1c[nH]c2ccccc12 (configuration not stated),-,?,-,-,-,24.5
CC(=O)c1cc2c(cc1N/C(=N/S(=O)(=O)c1ccc(F)cc1)c1ccccc1)OCO2,.,.,.,.,-,.
Cc1cccc(C)c1NC(=O)c1ccc(-c2ccc(Cl)cc2Cl)o1,?,?,-,?,-72,-
CC(=O)C[C@@H](O)CC(=O)[C@@H]1OC(=O)CCCCCCCc2ccccc21,-,.,.,.,-,.
COC(/C(C)=C/C=C/C(C)=C/c1coc(C)n1)C(C)C1CC(O)C2(C)OC2C=CC(C)C2CC(CC(=O)O2)CC2OC2C(=O)O1 (configuration not stated),-,.,.,.,-80,.
O=C1NC(N2CCOCC2)=N/C1=C/c1ccc2c(c1)OCO2,-,-,-,-,-,17
COc1cc(/C=C2/SC(=O)NC2=O)ccc1Oc1ccc([N+](=O)[O-])cc1[N+](=O)[O-],-,?,-,?,-,-
CCOC(=O)c1c(CSc2ccccc2)n(C)c2cc(Br)c(O)c(CN(C)C)c12,?,?,-,9.28µM,-,-
SMILES,HCV inhibitor,Pf growth 96h,Shiga toxin inh,Pf growth 48h,HCMV inh,Cycloheximide cs
O=C(OCc1cccc([N+](=O)[O-])c1)c1ccc[nH]c1=O,-,-,-,-,-,-
COC(=O)c1ccccc1NC(=O)CSc1nnc2cc(C)c3cc(C)cc(C)c3n12,.,.,.,.,-,.
COc1ccc(CCNC(=O)COc2ccc(S(=O)(=O)NC3CCCCC3)cc2Cl)cc1,?,?,-,13µM,?,-
Cc1cccc(-n2nc([N+](=O)[O-])c(=NCc3cccnc3)n2O)c1,?,?,-,?,-,-
O=c1cc(N2CCNCC2)oc2c(-c3ccccc3)cccc12,.,.,-,.,.,-
CSCCC(NC(=O)c1ccco1)C(=O)NCC(c1ccccc1)N(C)C (configuration not stated),-,-,.,-,-,.
CCc1nnc(NC(=O)c2ccc3c(=O)n4c(nc3c2)CCC4)s1,.,.,.,.,-,.
COc1ccccc1-n1c(=O)c2c3c(sc2n(C)c1=O)CN(C(C)=O)CC3,.,.,.,.,-,.
CCn1c(C)nc2cc(C(=O)N/N=C/c3cccc(O)c3O)ccc21,?,?,67,10µM,-,31
CCOC(=O)c1cc(C)n(Cc2cccc(OC)c2OC)c1C,?,2.3µM,-,?,-,-
O=C(O)C(Cc1ccc(OS(=O)(=O)Cc2ccccc2)cc1)NS(=O)(=O)Cc1ccccc1 (configuration not stated),-,.,.,.,-60,.
c1ccc(-c2ccc3[nH]ccc3c2)cc1,-,-,.,-,-,.
CCOC(=O)c1cnn(Cc2ccccc2)c1N,-,-,-,-,-,-
Fc1cccc(-c2cc3nc(-c4ccccc4)cc(N4CCC5(CC4)OCCO5)n3n2)c1,-,-,-,8.3µM,-,-
COc1ccc(-c2cc(C(=O)NCCc3ccccc3)c3c(-c4ccc(Cl)cc4)[nH]nc3n2)cc1,.,.,.,.,-97.7,.
O=C1CCCC2=C1C(c1ccco1)Nc1ccc3ccccc3c12 (configuration not stated),-,-,45,?,-,33
O=C(Nc1nnc(N2CCCCCC2)s1)Nc1ccccc1C(F)(F)F,.,.,.,.,-,.
CCN(CC)C(=O)Cn1cc(SCC(=O)Nc2ccccc2C)c2ccccc21,.,.,.,.,-,.
O=C(c1ccc(-c2cccc(C(F)(F)F)c2)o1)N1CCOCC1,?,-,74,-,-,37
COc1cccc(C(=O)NCCN2CCN(c3ccccc3)CC2)c1,-,-,.,-,-,-
CC(=O)Nc1cc2c(=O)n(Cc3ccccc3)c(C)nc2cc1N1CCOCC1,-,-,-,-,-,17
COc1cc(OC)c(N(C)S(=O)(=O)c2cccc(C(=O)NC3=NCCS3)c2)cc1Cl,?,?,-,10µM,-,-
CCN(CC)C1CCN(Cc2cn[nH]c2-c2ccc(OC)c(F)c2)C1 (configuration not stated),-,2.1µM,-,-,-,-
Cc1ccc(Cl)cc1N1CCN(C(=O)C2CCN(S(=O)(=O)c3ccc4c(c3)oc(=O)n4C)CC2)CC1,.,.,.,.,+,.
COc1ccc(CNC(=O)[C@H](C)NC(=O)C2CCN(C(=O)[C@@H](N)CCSC)CC2)cc1,-,?,-,-,-,-
COC(=O)C1=C(C)N(Cc2ccc3c(c2)OCO3)C(=O)C1,-,-,-,-,-,-

# High-throughput results as filed in PubChem BioAssay.
